Screen size: about 39,000 compounds; about 3,300 (8.5%) were called active. For the sample, actives were picked, then their nearest neighbours and some compounds at random.

In the assay the test system is HepG2. Put plainly: cytotoxicity call (relative viability < 0.9). The note with it: 10 µM.
For `C[C@H]1CN([C@@H](C)CO)C(=O)c2cc(NC(=O)Cc3ccccc3)ccc2O[C@H]1CN(C)S(=O)(=O)c1cccs1`, the cytotoxicity call was “inactive”.
For `Cc1ccc(S(=O)(=O)N[C@@H](Cc2ccccc2)C(=O)NCCn2cc(-c3ccc(C(=O)NO)s3)nn2)cc1`, the cytotoxicity call was “inactive”.
`Cc1ccc(S(=O)(=O)Nc2ccc3c(c2)C(=O)N([C@H](C)CO)C[C@@H](C)[C@H](CN(C)C(=O)Nc2ccccc2)OCCCC[C@H](C)O3)cc1`: the cytotoxicity call was “inactive”.
Next, `Cc1noc(C)c1NC(=O)Nc1ccc2c(c1)CC(=O)N([C@@H](C)CO)C[C@@H](C)[C@H](CN(C)C(=O)Nc1ccc(C(F)(F)F)cc1)O2`: “inactive”; `Cc1noc(C)c1S(=O)(=O)Nc1ccc2c(c1)C(=O)N([C@@H](C)CO)C[C@H](C)[C@@H](CN(C)S(=O)(=O)c1ccc(F)cc1)O2`: “inactive”.
Turning to `C[C@H](CO)N1C[C@H](C)[C@@H](CN(C)S(=O)(=O)c2cn(C)cn2)OCCCC[C@H](C)Oc2ccc(NC(=O)CCCN(C)C)cc2C1=O`, the cytotoxicity call was “inactive”.
Next, `Cc1ccc(S(=O)(=O)N(C)C[C@H]2Oc3ccc(NS(=O)(=O)c4cccs4)cc3CC(=O)N([C@H](C)CO)C[C@H]2C)cc1`: “inactive”.
Next, `CO[C@H]1CN(C)C(=O)c2cc(NS(C)(=O)=O)ccc2OC[C@H](C)N(S(C)(=O)=O)C[C@@H]1C`: “inactive”.
Next, `Cc1noc(C)c1S(=O)(=O)Nc1ccc2c(c1)C(=O)N([C@@H](C)CO)C[C@@H](C)[C@H](CN(C)C(=O)Nc1cccc3ccccc13)OCCCC[C@H](C)O2`: “inactive”; `c1ccc(CCNc2ccnc3cc4ccccc4cc23)cc1`: “active”; `C[C@H](NC(=O)c1c(N)nn2cccnc12)c1cc2cccc(C#Cc3cnn(C)c3)c2c(=O)n1-c1ccccc1`: “active”.
Turning to `O=[N+]([O-])c1ccc2nc(CO)[nH]c2c1`, the cytotoxicity call was “inactive”.
Next, `CCC(=O)NCCC1CCc2ccc3c(c21)CCO3` (stereo not given): “active”.
Then `O=C(C[C@@H]1C[C@H]2c3cc(NC(=O)C4CCOCC4)ccc3O[C@H]2[C@H](CO)O1)NCc1cc(F)ccc1F`, with “inactive”; and `O=c1c(O)c(-c2ccc(O)c(O)c2)oc2cc(O)ccc12`, with “active”.
Next, `C[C@@H]1CN([C@H](C)CO)S(=O)(=O)c2ccc(C#Cc3ccccc3)cc2O[C@H]1CN(C)C(=O)CN(C)C`: “active”.
Regarding `C[C@H](CO)N1C[C@H](C)[C@H](CN(C)Cc2ccc(C(=O)O)cc2)Oc2c(NC(=O)C3CCOCC3)cccc2C1=O`, the cytotoxicity call was “inactive”.
Then `CC(COc1ccccc1)N(CCCl)Cc1ccccc1.Cl` (stereo not given), with “inactive”.
Next, `C[C@H](CO)N1C[C@H](C)[C@H](CN(C)Cc2ccc(C(F)(F)F)cc2)Oc2c(NC(=O)Nc3ccc(C(F)(F)F)cc3)cccc2C1=O`: “inactive”; `C[C@@H]1CN([C@@H](C)CO)C(=O)c2cc(NC(=O)CCC(F)(F)F)ccc2O[C@@H](C)CCCCO[C@@H]1CN(C)Cc1ccc(C(F)(F)F)cc1`: “inactive”; `C[C@@H]1CN([C@@H](C)CO)C(=O)Cc2cc(NC(=O)Nc3ccc(C(F)(F)F)cc3)ccc2O[C@H]1CN(C)C(=O)Nc1cccc2ccccc12`: “inactive”.
Then `C[C@@H]1CCCCO[C@@H](CN(C)Cc2ccc(C(=O)Nc3ccccc3N)cc2)[C@@H](C)CN([C@H](C)CO)C(=O)c2cc(NS(=O)(=O)c3cccs3)ccc2O1`, with “active”; and `COCCOC(=O)N1C(=O)[C@@]2(c3cc(C#CC4=CCCCC4)ccc31)[C@H](c1ccccc1OCCO)N1[C@H](c3ccccc3)[C@H](c3ccccc3)OC(=O)[C@H]1[C@@H]2C(=O)N1CCCCCCC1`, with “inactive”; and `C[C@@H]1CN([C@H](C)CO)S(=O)(=O)c2ccc(C#Cc3ccncc3)cc2O[C@@H]1CN(C)C(=O)C1CCC1`, with “active”.
In the case of `C=C/C=C/[C@@H]1C(=C)CN2[C@H]1[C@H](Cc1ccccc1)OC(=O)[C@@H]2Cc1ccc(-n2cc(COc3ccccc3/C=C(C)/C=C/C(=O)NO)nn2)cc1`, the cytotoxicity call is “inactive”.
With `CC(C)NC(=O)N(C)C[C@H]1OCc2cn(nn2)CCCC(=O)N([C@H](C)CO)C[C@@H]1C`, the cytotoxicity call is “inactive”.
Next, `CC[C@H]1OC(=O)[C@H](C)[C@@H](O[C@H]2C[C@@](C)(OC)[C@@H](O)[C@H](C)O2)[C@@H](C)[C@@H](O[C@H]2O[C@H](C)C[C@H](N(C)C)[C@H]2O)[C@](C)(O)C[C@@H](C)C(=O)[C@H](C)[C@@H](O)[C@]1(C)O`: “inactive”; `C[C@@H]1CCCCO[C@@H](CN(C)CC2CCCCC2)[C@H](C)CN([C@@H](C)CO)C(=O)c2cc(NS(=O)(=O)c3ccc(Cl)cc3)ccc2O1`: “inactive”.
Then `O=C1c2ccccc2[C@@]2(Cc3ccccc3N(C3CC3)C2=O)[C@H](c2ccc(CO)cc2)N1Cc1ccccc1`, with “active”; and `Cc1ccc(S(=O)(=O)N(C)C[C@@H]2OCCCC[C@@H](C)Oc3ccc(NC(=O)Nc4ccc(C(F)(F)F)cc4)cc3C(=O)N([C@@H](C)CO)C[C@H]2C)cc1`, with “active”.
Then `NCC[S@@](=O)c1c(-c2ccc(F)cc2)[nH]c2ccccc12`, with “inactive”.
Take `C[C@@H]1CN([C@@H](C)CO)C(=O)c2cc(NC(=O)Nc3ccc(F)cc3)ccc2O[C@@H](C)CCCCO[C@@H]1CN(C)Cc1ccc(C(F)(F)F)cc1`: the cytotoxicity call is “inactive”.
Take `O=C(C[C@@H]1CC[C@H]2[C@@H](COC[C@H](O)CN2C(=O)Nc2ccc(Cl)c(Cl)c2)O1)NCc1ccc(Cl)c(Cl)c1`: the cytotoxicity call is “inactive”.
Then `Cc1cccc(C)c1Nc1nc2c(C)cc(C)c(C)c2s1`, with “inactive”.
As to `Cc1cc(-c2ccc(N=Nc3ccc4c(S(=O)(=O)[O-])cc(S(=O)(=O)[O-])c(N)c4c3O)c(C)c2)ccc1N=Nc1ccc2c(S(=O)(=O)[O-])cc(S(=O)(=O)[O-])c(N)c2c1O.[Na+].[Na+].[Na+].[Na+]`, the cytotoxicity call was “active”.
Next, `C[C@H]1CN([C@@H](C)CO)C(=O)CCCn2nncc2CO[C@H]1CN(C)C(=O)Nc1ccc(C(F)(F)F)cc1`: “inactive”.
Then `C[C@@H]1CN([C@H](C)CO)C(=O)Cc2cc(NC(=O)Nc3cccc4ccccc34)ccc2O[C@@H]1CN(C)C(=O)NC1CCCCC1`, with “inactive”; and `C[C@@H]1CCCCO[C@@H](CN(C)C(=O)Cc2ccccc2)[C@H](C)CN([C@@H](C)CO)C(=O)c2cc(NC(=O)Nc3ccccc3)ccc2O1`, with “inactive”.
Then `CO[C@H]1CN(C)C(=O)c2ccc(NC(=O)C3CC3)cc2OC[C@H](C)N(C(=O)Cc2ccccn2)C[C@@H]1C`, with “inactive”.
In the case of `O=C(C[C@@H]1C[C@H]2c3cc(NC(=O)Nc4ccccc4)ccc3O[C@H]2[C@H](CO)O1)NCCN1CCCCC1`, the cytotoxicity call was “inactive”.
Then `COc1ccc([Si](C)(C)[C@H]2[C@H](CCO)O[C@@]3(C(=O)N(Cc4cccc(N5C(=O)c6ccccc6Oc6ccccc65)c4)c4ccccc43)[C@@H]2C)cc1`, with “active”; and `C[C@@H]1CN([C@H](C)CO)C(=O)c2cc(NS(=O)(=O)c3cccs3)ccc2O[C@@H]1CN(C)C(=O)Nc1cccc2ccccc12`, with “inactive”; and `C[C@H](CO)N1C[C@H](C)[C@@H](CN(C)C(=O)Nc2ccc(C(F)(F)F)cc2)Oc2ccc(NC(=O)Nc3cccc4ccccc34)cc2CC1=O`, with “inactive”.
Next, `COc1ccc(CN(C)C[C@H]2Oc3ccc(NC(=O)CCCCCC(=O)Nc4ccccc4N)cc3C(=O)N([C@H](C)CO)C[C@H]2C)cc1`: “inactive”; `O=C(O)c1cn(-c2ccccc2)nn1`: “inactive”.
Next, `COc1ccc(S(=O)(=O)Nc2ccc3c(c2)C(=O)N([C@H](C)CO)C[C@@H](C)[C@@H](CN(C)C(=O)Nc2cccc4ccccc24)O3)cc1`: “inactive”; `COc1ccc([C@H]([C@H](Cc2ccccc2)OC(C)=O)N(C[C@H](/C=C/c2ccccc2)OC(C)=O)[C@@H](Cc2ccccc2)C(OC)OC)cc1`: “inactive”.
With `C[C@@H]1CCCCO[C@@H](CN(C)C(=O)c2ccncc2)[C@@H](C)CN([C@H](C)CO)C(=O)c2cc(NC(=O)NC3CCCCC3)ccc2O1`, the cytotoxicity call is “inactive”.
On to `CS(=O)(=O)N1CCOC[C@]2(CN(C(=O)c3ccc[nH]3)CCO2)C1`, for which the cytotoxicity call is “inactive”.
Regarding `Nc1c[nH]ccc1=O`, the cytotoxicity call was “inactive”.
Next, `C[C@@H]1CCCCO[C@H](CN(C)Cc2ccc3c(c2)OCO3)[C@@H](C)CN([C@H](C)CO)C(=O)c2cc(NC(=O)C3CCCCC3)ccc2O1`: “active”; `C[C@H]1CN([C@@H](C)CO)C(=O)c2cc(NC(=O)Nc3ccc(C(F)(F)F)cc3)ccc2O[C@@H]1CN(C)C(=O)NC1CCCCC1`: “inactive”.
Then `C[C@@H]1CN([C@@H](C)CO)C(=O)c2cc(NS(=O)(=O)c3ccc(F)cc3)ccc2O[C@H]1CN(C)Cc1ccc(Oc2ccccc2)cc1`, with “inactive”.
Then `O=C(C[C@@H]1C=C[C@H](NC(=O)CN2CCOCC2)[C@H](CO)O1)NC1CCCCC1`, with “inactive”; and `CCCNC(=O)N1C[C@H](C)[C@H](OC)CN(C)C(=O)c2cc(NS(=O)(=O)CC(F)(F)F)ccc2OC[C@@H]1C`, with “inactive”; and `CC[C@@H](Sc1n[nH]c(=O)[nH]c1=O)C(=O)O`, with “inactive”.
With `C[C@@H]1CN([C@@H](C)CO)C(=O)c2cc(C#CC3(O)CCCC3)cnc2O[C@@H]1CN(C)C(=O)Cc1cccnc1`, the cytotoxicity call was “inactive”.
Next, `COc1ccc2c3c([nH]c2c1)[C@H](CO)N(C[C@]13CN(C1)S(=O)(=O)c1cccs1)C(=O)c1ccccc1`: “inactive”; `CC(C)CC#Cc1ccc2c(c1)O[C@@H](CN(C)C(=O)c1cccnc1)[C@@H](C)CN([C@H](C)CO)S2(=O)=O`: “inactive”; `C[C@H]1CCCCO[C@@H](CN(C)CC2CCCCC2)[C@@H](C)CN([C@@H](C)CO)C(=O)c2cc(NC(=O)Nc3ccccc3)ccc2O1`: “active”.
Then `COc1ccc(S(=O)(=O)N(C)C[C@@H]2Oc3ccc(NC(=O)NC(C)C)cc3CC(=O)N([C@H](C)CO)C[C@@H]2C)cc1`, with “inactive”; and `COc1cccc(C#Cc2ccc3c(c2)O[C@@H](CN(C)C(=O)CN2CCOCC2)[C@H](C)CN([C@@H](C)CO)S3(=O)=O)c1`, with “inactive”; and `C[C@H]1CN([C@@H](C)CO)C(=O)c2cc(-c3cccnc3)cnc2O[C@H]1CN(C)Cc1ccc(-c2ccccc2)cc1`, with “inactive”.
Then `CC(=O)NCCCC[C@@H]1NC(=O)[C@H]2C[C@@H](C(=O)NCCCC[N+](C)(C)C)[C@@H](c3ccc(O)cc3)N2C1=O`, with “active”; and `C[C@@H]1CN([C@@H](C)CO)S(=O)(=O)c2ccc(-c3ccc(C(=O)N(C)C)cc3)cc2O[C@@H]1CN(C)C(=O)C1CCOCC1`, with “inactive”; and `C[C@@H]1CN([C@H](C)CO)C(=O)c2cc(C#Cc3cccnc3)cnc2O[C@H]1CN(C)S(=O)(=O)c1ccccc1F`, with “inactive”.
For `Cc1noc(C)c1S(=O)(=O)Nc1ccc2c(c1)C(=O)N([C@H](C)CO)C[C@H](C)[C@@H](CN(C)Cc1ccc(C(F)(F)F)cc1)OCCCC[C@H](C)O2`, the cytotoxicity call was “inactive”.
Next, `C[C@@H]1CN([C@@H](C)CO)C(=O)c2c(c3ccccc3n2C)-c2ccccc2CO[C@@H]1CN(C)C(=O)Nc1ccccc1`: “inactive”; `O=C(C[C@@H]1C[C@H]2c3cc(NS(=O)(=O)c4ccc(F)cc4)ccc3O[C@H]2[C@H](CO)O1)NCCc1ccccc1`: “inactive”.
Then `COc1ccc(CN(C)C[C@H]2OCCCC[C@@H](C)Oc3ccc(NC(=O)Nc4c(C)noc4C)cc3C(=O)N([C@@H](C)CO)C[C@@H]2C)cc1`, with “inactive”.

For the origin of these results see the antibiotic and cytotoxicity screens of Wong et al. (2023).
